Broadly, the inhibition is the relative decrease from the control value, in per cent.

Results on 14 molecules are retold here after PubChem BioAssay.

Calls of active or inactive are those of the source.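 The calls were made as follows, unless noted: active = inhibition at or above 50% at 10 µM; inactive = inhibition below 50%.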

Test [1] is described as follows: inhibitors of TNFa-induced NFkB p65 translocation, primary screen, imaging, HUVEC, MLSMR starter and 10KST1 sets (AID 438;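 active = inhibition above 20% together with a positive visual image hit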;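 also: compound added about 3h40 before a 20 min TNFalpha stimulation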;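 as to inhibition: signal is the nuclear over cytoplasmic p65 intensity ratio per well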). As to conditions: HUVEC TNFa-induced p65 nuclear translocation; cell count: measured here: nuclei count (cytotoxicity indicator), at 2.08 µM; inhibition: at 2 µM, stronger effect = higher value, 0% TNFa-plus-vehicle, 100% no-TNFa wells.
Test [2] can be described thus: inhibitors of mutant huntingtin aggregation, primary screen, imaging, exon1htt(103Q)mCFP cells, high-content imaging (AID 483;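 active = visual image review flags a hit and inhibition of aggregation exceeds 20%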;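 also: compound exposure lasted 3 days before fixation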;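 as to nuclei count: percent of the per-plate median nuclei count of sample wells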). As to conditions: exon1htt(103Q)mCFP cell line, aggregate imaging, at 2 µM; inhibition of aggregation: stronger effect = higher value; nuclei count: measured here: cell count, toxicity.
The nature of test [3]: inhibitors of E-selectin induction by TNFa, primary screen, imaging, HUVEC, immunofluorescence, MLSMR starter and 10KST1 sets (AID 487;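 active = visually confirmed hit in the image check and inhibition above 20%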;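 as to inhibition: signal is fraction of cell area covered by stained E-selectin grains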;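 as to nuclei count: 100% = median nuclei count of all wells on the same plate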). As to conditions: HUVEC TNFalpha-induced E-selectin immunofluorescence imaging, at 2 µM; inhibition: stronger effect = higher value; nuclei count: measured here: cell number, toxicity.
Test [4] deals with Voltage-gated potassium channel subunit beta-2 (Rattus norvegicus) (UniProt P62483). As to the kind of experiment: KvBeta enzyme negative modulators, primary screen, biochemical, NADPH fluorescence (AID 622;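 active = fluorescence slope higher than the sample average by over 3 SD, cut at about -0.22 in these data, passing the limit was not always enough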;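 also: slope of raw intensity against log time taken from 70 to 1610 s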). To be noted: recombinant KvBeta, 4-cyanobenzaldehyde reduction, at 10 µM, stronger effect = higher value.
Sequence of Voltage-gated potassium channel subunit beta-2 (Rattus norvegicus) (P62483 whole entry, looked up): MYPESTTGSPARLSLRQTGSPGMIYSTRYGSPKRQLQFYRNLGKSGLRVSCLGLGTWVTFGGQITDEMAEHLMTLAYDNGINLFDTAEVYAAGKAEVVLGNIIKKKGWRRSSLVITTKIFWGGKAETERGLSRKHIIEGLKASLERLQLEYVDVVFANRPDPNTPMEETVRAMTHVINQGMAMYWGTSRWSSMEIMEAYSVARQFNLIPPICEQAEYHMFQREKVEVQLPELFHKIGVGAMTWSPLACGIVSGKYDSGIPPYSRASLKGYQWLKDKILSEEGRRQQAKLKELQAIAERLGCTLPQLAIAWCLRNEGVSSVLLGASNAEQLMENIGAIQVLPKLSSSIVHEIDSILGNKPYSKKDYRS
Test [5] shares this target. As to the kind of experiment: KvBeta positive modulators, primary screen, biochemical, NADPH fluorescence (AID 623;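 active = NADPH fluorescence slope more negative than the mean of all samples by about 3 SD, 99.7% confidence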;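 also: fluorescence intensity change per second fitted from 20 to 320 s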). As to conditions: Recombinant KvBeta, NADPH fluorescence decrease slope, 10 min; at 10 µM; stronger effect = lower value.
The target of test [6] is Alpha-2C adrenergic receptor (Homo sapiens) (UniProt P18825). Briefly: modulators of alpha2C/GIRK thallium flux, primary screen, cell-based, HEK293 alpha2C/GIRK1/2 (AID 624;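 active = fluorescence slope after compound addition differing from the mean of all screened samples at 99.7% confidence, in either direction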;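 also: slope of fluorescence ratio to pre-addition baseline per second over 15 to 24 s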). As to conditions: thallium flux BTC fluorescence, at 10 µM, actives lie on both sides.
Sequence of Alpha-2C adrenergic receptor (Homo sapiens) (P18825 whole entry, looked up): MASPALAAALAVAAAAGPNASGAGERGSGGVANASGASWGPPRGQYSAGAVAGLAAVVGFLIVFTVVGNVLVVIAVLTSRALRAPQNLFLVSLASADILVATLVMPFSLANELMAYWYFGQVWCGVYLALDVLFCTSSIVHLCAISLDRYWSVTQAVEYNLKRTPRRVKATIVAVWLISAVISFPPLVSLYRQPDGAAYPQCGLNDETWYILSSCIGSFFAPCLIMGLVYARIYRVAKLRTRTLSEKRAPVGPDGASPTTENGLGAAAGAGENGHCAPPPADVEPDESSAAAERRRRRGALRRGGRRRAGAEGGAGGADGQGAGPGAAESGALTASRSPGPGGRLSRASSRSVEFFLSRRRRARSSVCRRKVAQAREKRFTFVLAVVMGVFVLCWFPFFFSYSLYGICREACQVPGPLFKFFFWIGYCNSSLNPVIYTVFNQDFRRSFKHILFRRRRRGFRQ
Test [7] in a line: inhibitors of Sendai virus-induced IRF3 signaling, primary screen, TLR/RLR signaling modifier project, cell-based, Sendai virus stimulus, luciferase, 10K MLSCN set (AID 602276).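 Also: firefly luciferase from ISG56 promoter only with Renilla not read in this screen; 0% = Sendai virus plus DMSO and 100% = medium plus DMSO without virus.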 As to conditions: HEK293 RL24 IRF3 luciferase reporter, at 10 µM, stronger effect = higher value.
Test [8] in a line: inhibitors of poly I:C-induced TLR3 signaling, primary screen, cell-based, poly I:C stimulus, luciferase, 10K MLSCN set (AID 602277;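 active = inhibition of the reporter signal at or above 50%; inactive = inhibition below 50%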). To be noted: HEK293-TLR3 RL24 IRF3 luciferase reporter, at 10 µM, stronger effect = higher value. (Reporter assays use an easily measured gene product as a stand-in for the process of interest.)

Turning to `COc1ccc(CNC(=O)C(c2ccco2)N(Cc2cccs2)C(=O)Cc2cccs2)cc1` (centres undefined), the cell count in test [1] turned out to be 658. The inhibition in test [1] was 9.5% (inactive); in test [3] it was -44.5% (inactive); in test [7], 13.1% (inactive); in test [8], 28.3% (inactive). In test [2], the inhibition of aggregation is -14.3% (inactive). For the same molecule, the nuclei count in test [2] worked out at 107%; in test [3], 105%. Further, the fluorescence slope in test [4] was -0.6 (inactive). For the same molecule, the NADPH fluorescence slope in test [5] was -8.4e-06 (inactive). For the same molecule, the slope in test [6] was 0.00565 (inactive).

For the molecule `Cc1ccc(-c2cc(C(F)F)n3ncc(C(=O)N4CCN(c5ccccn5)CC4)c3n2)cc1`, the cell count in test [1] came to 829. Besides, the inhibition was -1.7% (inactive) in test [1], -56.7% (inactive) in test [3], 17.4% (inactive) in test [7] and 42.8% (inactive) in test [8]. Also, in test [2], the inhibition of aggregation was 9.3% (inactive). For the same molecule, the nuclei count in test [2] was found to be 85.3%; in test [3], 120%. In addition, in test [4], the fluorescence slope is -0.514 (inactive). The NADPH fluorescence slope in test [5] was -3e-05 (inactive). The slope in test [6] is 0.00598 (inactive).

Regarding `COc1ccc(-c2nnn(CCc3nn[nH]n3)n2)cc1OC`, the cell count in test [1] stood at 419. For the same molecule, the inhibition was -7.7% (inactive) in test [1], -9.7% (inactive) in test [3], 8.58% (inactive) in test [7] and -8.87% (inactive) in test [8]. Further, the inhibition of aggregation in test [2] was 1.4% (inactive). Moreover, the nuclei count in test [2] stood at 70.5%; in test [3], 112%. Moreover, in test [4], the fluorescence slope was -0.561 (inactive). In addition, in test [5], the NADPH fluorescence slope was -2.6e-05 (inactive). Also, the slope in test [6] is 0.00328 (inactive).

As to `COCCNC(=O)C(c1cccs1)N(C(=O)Cn1nnc2ccccc21)c1ccccc1` (centres undefined), the cell count in test [1] amounted to 385. Besides, the inhibition in test [1] was 5.9% (inactive); in test [3] it was 24.6% (inactive); in test [7] it was 10.7% (inactive); in test [8] it was 6.48% (inactive). Also, the inhibition of aggregation in test [2] is 0.7% (inactive). Further, the figures for the nuclei count in test [2] and in test [3] were 98.9% and 93.8%, respectively. In addition, the fluorescence slope in test [4] was -0.506 (inactive). Also, the NADPH fluorescence slope in test [5] was -1.1e-05 (inactive). The slope in test [6] is 0.00629 (inactive).

As to `O=C(CSc1nnc(-c2cnccn2)n1Cc1ccco1)c1ccc(Cl)cc1`, in test [1], the cell count was found to be 287. Besides, the inhibition in test [1] was 16.6% (inactive); in test [3], -8.9% (inactive); in test [7], 8.56% (inactive); in test [8], 22.1% (inactive). Further, in test [2], the inhibition of aggregation was -32.9% (inactive). Moreover, the results for the nuclei count in test [2] and in test [3] were 95.7% and 124%, respectively. For the same molecule, the fluorescence slope in test [4] was -0.473 (inactive). Further, the NADPH fluorescence slope in test [5] is 4.5e-06 (inactive). Besides, the slope in test [6] was 0.00285 (inactive).

Regarding `CCOc1ccc2nc(Nc3nc4c(c(=O)[nH]3)CCC4)nc(C)c2c1`, the cell count in test [1] worked out at 612. Also, the inhibition in test [1] was 0.8% (inactive); in test [3], -9.2% (inactive); in test [7], -19.8% (inactive); in test [8] it was -83.1% (inactive). Also, the inhibition of aggregation in test [2] was -12.1% (inactive). For the same molecule, the results for the nuclei count in test [2] and in test [3] were 112% and 110%, respectively. The fluorescence slope in test [4] is -0.429 (inactive). Further, the NADPH fluorescence slope in test [5] is -5.3e-05 (inactive). Moreover, the slope in test [6] was 0.00628 (inactive).

`COc1ccc2cc(CN(Cc3ccco3)C(c3nnnn3C3CCCCC3)C(C)C)c(=O)[nH]c2c1` (centres undefined): the cell count in test [1] amounted to 325. In addition, the inhibition in test [1] is 1.6% (inactive); in test [3], -147% (inactive); in test [7], 11.1% (inactive); in test [8], -3.61% (inactive). For the same molecule, the inhibition of aggregation in test [2] is 2.5% (inactive). In addition, the nuclei count in test [2] turned out to be 119%; in test [3] it was 125%. The fluorescence slope in test [4] is -0.451 (inactive). Further, in test [5], the NADPH fluorescence slope is 5.5e-07 (inactive). Besides, in test [6], the slope was 0.00859 (inactive).

On to `CCCOc1ccccc1NC(=O)c1ccc(N)cc1`, for which the cell count in test [1] is 428. Further, the inhibition in test [1] was 7% (inactive); in test [3], -137% (inactive); in test [7], 11.3% (inactive); in test [8], 18.2% (inactive). In addition, the inhibition of aggregation in test [2] is 6.7% (inactive). Further, the nuclei count in test [2] stood at 106%; in test [3], 114%. In addition, the fluorescence slope in test [4] was -0.396 (inactive). The NADPH fluorescence slope in test [5] was -4.2e-05 (inactive). Further, the slope in test [6] is 0.00363 (inactive).

`CS(=O)(=O)Nc1ccccc1C(=O)O`: the cell count in test [1] came to 363. Besides, the inhibition in test [1] was -2.1% (inactive); in test [3], -81.2% (inactive); in test [7], 11.5% (inactive); in test [8], 33% (inactive). Further, the inhibition of aggregation in test [2] was -4.3% (inactive). Further, the nuclei count in test [2] came to 113%; in test [3], 121%. In addition, the fluorescence slope in test [4] was -0.411 (inactive). In test [5], the NADPH fluorescence slope was -2.7e-05 (inactive). For the same molecule, the slope in test [6] was 0.00253 (inactive).

As to `C=CCSc1nnc(Cc2c(C)[nH]c3ccccc23)o1`, in test [1], the cell count came to 800. Moreover, the inhibition in test [1] is 3.5% (inactive); in test [3], -15.9% (inactive); in test [7], 7.53% (inactive); in test [8], 15% (inactive). Besides, the inhibition of aggregation in test [2] was 20.5% (inactive). For the same molecule, the nuclei count in test [2] came to 92.7%; in test [3], 118%. Moreover, the fluorescence slope in test [4] is -0.427 (inactive). Further, the NADPH fluorescence slope in test [5] is -6e-05 (inactive). In addition, the slope in test [6] was 0.00499 (inactive).

Take `Cc1[nH]n(C(N)=S)c(=O)c1C(c1ccccc1)C(C#N)C#N` (centres undefined): the cell count in test [1] worked out at 694. Further, the inhibition in test [1] was 9.6% (inactive); in test [3], 32.6% (inactive); in test [7] it was -11.3% (inactive); in test [8], -18% (inactive). The inhibition of aggregation in test [2] was -2.9% (inactive). In addition, the nuclei count came out at 107% in test [2] and 99.1% in test [3]. Besides, the fluorescence slope in test [4] is -0.38 (inactive). Moreover, in test [5], the NADPH fluorescence slope is 5.1e-06 (inactive). Also, the slope in test [6] is 0.00522 (inactive).

For `O=C(CN1C(=O)COCC1=O)N1CCOCC1`, the cell count in test [1] amounted to 377. Further, the inhibition was -7% (inactive) in test [1], -35.1% (inactive) in test [3], 9.66% (inactive) in test [7] and 23.7% (inactive) in test [8]. In addition, the inhibition of aggregation in test [2] was 11.7% (inactive). For the same molecule, the nuclei count is 108% in test [2] and 112% in test [3]. For the same molecule, in test [4], the fluorescence slope was -0.422 (inactive). In test [5], the NADPH fluorescence slope is -0.00011 (inactive). Further, in test [6], the slope is 0.00596 (inactive).

Consider `COc1ccc(S(=O)(=O)NCc2ccc(C(=O)O)cc2)cc1`, for which the cell count in test [1] was 375. Besides, the inhibition in test [1] was 2.2% (inactive); in test [3] it was -91.6% (inactive); in test [7], 9.81% (inactive); in test [8] it was 17.1% (inactive). The inhibition of aggregation in test [2] is -11.9% (inactive). For the same molecule, the nuclei count in test [2] stood at 55.2%; in test [3], 93.9%. The fluorescence slope in test [4] is -0.624 (inactive). Also, in test [5], the NADPH fluorescence slope is -2.6e-05 (inactive). The slope in test [6] was 0.0062 (inactive).

Take `O=C(Nc1ccc(S(=O)(=O)N2CCc3ccccc32)cc1)c1ccc2c(c1)OCO2`: the cell count in test [1] came to 307. The inhibition was -10% (inactive) in test [1], 5.1% (inactive) in test [3], -3.74% (inactive) in test [7] and -67.6% (inactive) in test [8]. Further, the inhibition of aggregation in test [2] is 14.7% (inactive). Also, the figures for the nuclei count in test [2] and in test [3] were 95.5% and 83.2%, respectively. Moreover, in test [4], the fluorescence slope was -0.603 (inactive). Moreover, in test [5], the NADPH fluorescence slope is -1.6e-05 (inactive). Moreover, the slope in test [6] is 0.0108 (inactive).
